Measured values as given in PubChem BioAssay (NCI).
This is part of a sample that, as a whole, favours compounds with a hit. Of some 83,000 tested, about 20% had one in any assay.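 Each cell line was grown in a 96-well plate and treated with one concentration of compound for 48 hours. Values below 10 were considered active.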 Calls of active or inactive are those of the source.

System: PC-3 prostate
Assay: NCI-60 one-dose screen, 48 h (100 = growth as untreated, 0 = no growth, -100 = all killed)
Conditions: 10 µM unless noted

Row | SMILES | growth
1 | CN(C)c1ccc(-c2nc3ncc(Br)cc3o2)cc1 | 83.3% (inactive)
2 | COc1ccc(-c2cc(-c3nnc(SCC(=O)Nc4ccc(C(C)=O)cc4)n3-c3ccccc3)c3ccccc3n2)cc1OC | 98.7% (inactive)
3 | Nc1nc(NC2CC2)c2ncn(C3C=CC(CO)C3)c2n1 (centres undefined) | 119% (inactive)
4 | C[C@]12CCC(=O)C=C1CC[C@H]1[C@@H]3C[C@@H](O)[C@](O)(C(=O)CO)[C@@]3(C)C[C@H](O)[C@@]12F | 95.3% (inactive)
5 | NS(=O)(=O)c1cc2c(cc1Cl)NC=NS2(=O)=O | 100% (inactive)
6 | COc1cnc2c(c1)C(=O)c1c-2n(CCCn2ccnc2)c(=O)c2cc(F)ccc12 | -4.35% (active)
7 | NC(=O)c1cc(Br)cc(Br)c1NS(=O)(=O)c1ccccc1 | 89.2% (inactive)
8 | CN(C)c1ccc(-n2nc3ccccc3n2)cc1 | 101% (inactive)
9 | CC1CN(C2CCCCC2)C(=O)NC1=O (centres undefined) | 94% (inactive)
10 | O=C1C=CC(=O)N1c1ccccc1N1C(=O)C=CC1=O | 97.5% (inactive)
11 | Cc1n(Cc2ccc3ccccc3c2)c2ccccc2[n+]1Cc1ccc2ccccc2c1 | -68.1% (active)
12 | C[C@H]1O[C@@H](O[C@H]2[C@@H](O)C[C@H](O[C@H]3[C@@H](O)C[C@H](O[C@H]4CC[C@]5(C)C6C[C@@H](O)[C@]7(C)[C@@H](C8=CC(=O)OC8)CC[C@]7(O)C6CC[C@@H]5C4)O[C@@H]3C)O[C@@H]2C)C[C@H](O)[C@@H]1O (some centres undefined) | -21.3% (active)
13 | O=C(CNc1ccc2c(c1)C(=O)c1ccccc1C2=O)Nc1ccc2c(c1)C(=O)c1ccccc1C2=O | -24.3% (active)
14 | Cc1sc2nc(N3CCCCC3)[nH]c(=O)c2c1C | 76.4% (inactive)
15 | NC(=NCCCCCCN=C(N)/N=C(\N)Nc1ccc(Cl)cc1)/N=C(\N)Nc1ccc(Cl)cc1 | 20.7% (inactive)
16 | COc1cc(NC(=O)NCc2ccco2)ccc1-c1ccc(NC(=O)NCc2ccco2)cc1OC | 33.6% (inactive)
17 | CSc1nc(Nc2ccc(S(=O)(=O)Nc3ccon3)cc2)c(C#N)c(-c2ccc(Cl)cc2)n1 | 109% (inactive)
18 | COP(=O)(OC)C(c1ccc(O)cc1)(c1ccc(O)cc1)c1ccc(O)cc1 | 92.8% (inactive)
19 | C=C1CCC2C(C)(COC(=O)CC)C(OC(=O)CC)CCC2(C)C1C/C=C1/C(=O)OCC1OC(=O)CC (centres undefined) | 27.7% (inactive)
20 | Cc1cnc2nc(-c3ccc(N(C)C)cc3)cn2c1 | 121% (inactive)
21 | Cc1ccc2nc3c(n2c1)C(=O)C(=O)c1ccccc1-3 | -24.5% (active)
22 | CC(C)=CCCC(C)c1ccc(C)c2c1OCN(CC1CCNCC1)C2 (centres undefined) | 59.4% (inactive)
23 | CCOc1cc(/C=C/C(=O)C(C(=O)/C=C/c2ccc(OC(=O)CNc3nc4ccccc4[nH]3)c(OCC)c2)C(=O)CNc2nc3ccccc3[nH]2)ccc1OC(=O)CNc1nc2ccccc2[nH]1 | 3.12% (active)
24 | COc1ccc(C(=O)/C=C/c2cccc(Nc3ccnc4cc(Cl)ccc34)c2)cc1 | 33.7% (inactive)

System: SK-MEL-5 melanoma
Assay: as above
Conditions: 10 µM unless noted

Row | SMILES | growth
25 | COc1cc(C2CC(C3C(=O)N(C)C(=O)N(C)C3=O)=NN2C=O)cc(OC)c1OC (centres undefined) | 113% (inactive)
26 | C=C1CCC2C3(C)COC(c4ccccc4)OC3CCC2(C)C1C/C=C1/C(=O)OCC1OC(C)=O (centres undefined) | 60.7% (inactive)
27 | Clc1ccc(C2=NN(c3ccc(Cl)cc3)C(c3cccc(Nc4ccnc5cc(Cl)ccc45)c3)C2)cc1 (centres undefined) | 92.8% (inactive)
28 | CC(=O)N1N=C(c2ccc(Nc3nc(NCCO)nc(NCCO)n3)cc2)CC1c1ccc(Cl)cc1 (centres undefined) | 98.3% (inactive)
29 | O=C(c1ccccc1)c1ccc(Oc2ccc([N+](=O)[O-])cc2[N+](=O)[O-])cc1 | 32.2% (inactive)
30 | O=C(C(=O)N1CCOCC1)c1cn(CCCn2cc(C(=O)C(=O)N3CCOCC3)c3ccccc32)c2ccccc12 | 100% (inactive)
31 | CC(C)CC1NC(=O)C(CCCN)NC(=O)C(C(C)C)NC(=O)C2CCCN2C(=O)C(Cc2ccccc2)NC(=O)C(CC(C)C)NC(=O)C(CCCN)NC(=O)C(C(C)C)NC(=O)C2CCCN2C(=O)C(Cc2ccccc2)NC1=O (centres undefined) | -98.3% (active)
32 | Cc1csc(C#Cc2cncc(O)c2)n1 | 82.6% (inactive)
33 | COc1cc(/C=C/C(=O)C(C(=O)/C=C/c2ccc(OC(=O)CCNC34CC5CC(CC(C5)C3)C4)c(OC)c2)C(=O)CCNC23CC4CC(CC(C4)C2)C3)ccc1OC(=O)CCNC12CC3CC(CC(C3)C1)C2 (centres undefined) | -36.8% (active)
34 | C/C=C(/C(=C/C)c1ccc(O)cc1)c1ccc(O)cc1 | 5.64% (active)
35 | COc1cc(/C=C/C(=O)CC(=O)/C=C/c2ccc(OC(=O)CCNC34CC5CC(CC(C5)C3)C4)c(OC)c2)ccc1OC(=O)CCNC12CC3CC(CC(C3)C1)C2 | 25.3% (inactive)
36 | Oc1c(Cl)cc(Cl)c(Cl)c1Cc1c(O)c(Cl)cc(Cl)c1Cl | -72.7% (active)
37 | COc1cc(C2CC(c3ccc(C)cc3)=NN2C=O)ccc1OCCN(C)C (centres undefined) | 90.2% (inactive)
38 | NS(=O)(=O)c1cc(C2(O)NC(=O)c3ccccc32)ccc1Cl (centres undefined) | 115% (inactive)
39 | CCn1cnc(C[C@H](NC(=O)[C@H](CCCCNC(=O)Nc2cc(C(F)(F)F)cc(C(F)(F)F)c2)NC(=O)Nc2cc(C(F)(F)F)cc(C(F)(F)F)c2)C(=O)OC)c1 | -100% [100 µM] (active)
40 | CS(=O)(=O)N1CCN(Cc2cc3nc(-c4cccc5[nH]ncc45)nc(N4CCOCC4)c3s2)CC1 (tested in a mixture with another compound) | -0.161% (active)
41 | CN(C)c1ccc(-c2nc3ncc(Br)cc3o2)cc1 | 99.8% (inactive)
42 | COc1ccc(-c2cc(-c3nnc(SCC(=O)Nc4ccc(C(C)=O)cc4)n3-c3ccccc3)c3ccccc3n2)cc1OC | 109% (inactive)
43 | Nc1nc(NC2CC2)c2ncn(C3C=CC(CO)C3)c2n1 (centres undefined) | 91.6% (inactive)
44 | C[C@]12CCC(=O)C=C1CC[C@H]1[C@@H]3C[C@@H](O)[C@](O)(C(=O)CO)[C@@]3(C)C[C@H](O)[C@@]12F | 101% (inactive)

Row | SMILES | growth
45 | NS(=O)(=O)c1cc2c(cc1Cl)NC=NS2(=O)=O | 107% (inactive)
46 | COc1cnc2c(c1)C(=O)c1c-2n(CCCn2ccnc2)c(=O)c2cc(F)ccc12 | -96.2% (active)
47 | NC(=O)c1cc(Br)cc(Br)c1NS(=O)(=O)c1ccccc1 | 98.2% (inactive)
48 | CN(C)c1ccc(-n2nc3ccccc3n2)cc1 | 75.2% (inactive)
49 | CC1CN(C2CCCCC2)C(=O)NC1=O (centres undefined) | 105% (inactive)
50 | O=C1C=CC(=O)N1c1ccccc1N1C(=O)C=CC1=O | 106% (inactive)
51 | Cc1n(Cc2ccc3ccccc3c2)c2ccccc2[n+]1Cc1ccc2ccccc2c1 | -97.6% (active)
52 | C[C@H]1O[C@@H](O[C@H]2[C@@H](O)C[C@H](O[C@H]3[C@@H](O)C[C@H](O[C@H]4CC[C@]5(C)C6C[C@@H](O)[C@]7(C)[C@@H](C8=CC(=O)OC8)CC[C@]7(O)C6CC[C@@H]5C4)O[C@@H]3C)O[C@@H]2C)C[C@H](O)[C@@H]1O (some centres undefined) | -100% (active)
53 | O=C(CNc1ccc2c(c1)C(=O)c1ccccc1C2=O)Nc1ccc2c(c1)C(=O)c1ccccc1C2=O | -98.1% (active)
54 | Cc1sc2nc(N3CCCCC3)[nH]c(=O)c2c1C | 96.9% (inactive)
55 | NC(=NCCCCCCN=C(N)/N=C(\N)Nc1ccc(Cl)cc1)/N=C(\N)Nc1ccc(Cl)cc1 | -95.7% (active)
56 | COc1cc(NC(=O)NCc2ccco2)ccc1-c1ccc(NC(=O)NCc2ccco2)cc1OC | 30.6% (inactive)
57 | CSc1nc(Nc2ccc(S(=O)(=O)Nc3ccon3)cc2)c(C#N)c(-c2ccc(Cl)cc2)n1 | 97.4% (inactive)
58 | COP(=O)(OC)C(c1ccc(O)cc1)(c1ccc(O)cc1)c1ccc(O)cc1 | 87.3% (inactive)
59 | C=C1CCC2C(C)(COC(=O)CC)C(OC(=O)CC)CCC2(C)C1C/C=C1/C(=O)OCC1OC(=O)CC (centres undefined) | 16.8% (inactive)
60 | Cc1cnc2nc(-c3ccc(N(C)C)cc3)cn2c1 | 99.4% (inactive)
61 | Cc1ccc2nc3c(n2c1)C(=O)C(=O)c1ccccc1-3 | -95.9% (active)
62 | CC(C)=CCCC(C)c1ccc(C)c2c1OCN(CC1CCNCC1)C2 (centres undefined) | 42.2% (inactive)
63 | CCOc1cc(/C=C/C(=O)C(C(=O)/C=C/c2ccc(OC(=O)CNc3nc4ccccc4[nH]3)c(OCC)c2)C(=O)CNc2nc3ccccc3[nH]2)ccc1OC(=O)CNc1nc2ccccc2[nH]1 | -86.6% (active)
64 | COc1ccc(C(=O)/C=C/c2cccc(Nc3ccnc4cc(Cl)ccc34)c2)cc1 | 7.89% (active)
